Experimental findings from PubChem BioAssay are described below.

A short description of assay [1]: yeast TOR pathway RPL19A-GFP modulators, primary screen, cell-based, S. cerevisiae, multiplex flow cytometry (AID 1862; in the data active = percent of DMSO control GFP below about 86%;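 note: lower values mimic rapamycin by blocking the RPL19A rise seen in DMSO cells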). Particulars: S. cerevisiae RPL19A-GFP strain, flow cytometry fluorescence, 3 h; at 10 µM; stronger effect = lower value. For orientation: A flow cytometer gives signals particle by particle.
Assay [2] can be described thus: modulators of MEP2-GFP levels in yeast, primary screen, S. cerevisiae, multiplex flow cytometry (AID 1867;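 active = GFP response, as percent of the DMSO control, above the screen-wide mean plus 3 SD, about 139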;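 note: median GFP channel fluorescence of barcode-gated MEP2-GFP cells measured by flow cytometry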). Particulars: S. cerevisiae MEP2-GFP strain, 3 h, at 10 µM, stronger effect = higher value, 100% means same as DMSO wells.
The nature of assay [3]: modulators of CIT2-GFP expression in yeast, primary screen, S. cerevisiae, GFP fusion, multiplex flow cytometry (AID 1870;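 active = percent response above a set limit, the screen-wide mean plus 3 SD, cut at about 130% in these data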;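 note: barcoded CIT2-GFP strain pooled with four other GFP strains with rapamycin as positive control; median GFP fluorescence per well over plate mean of DMSO wells so 100% = DMSO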). Particulars: 3 h, at 10 µM, stronger effect = higher value.
Assay [4] in a line: modulators of LAP4-GFP expression in yeast, primary screen, S. cerevisiae, multiplex flow cytometry (AID 1873;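 active = GFP signal, as percent of the solvent control, above the screen mean plus 3 SD, about 149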). The conditions noted are these: 3 h, at 10 µM, stronger effect = higher value.
Assay [5] is described as follows: modulators of AGP1-GFP expression in yeast TOR pathway, primary screen, cell-based, multiplex flow cytometry, S. cerevisiae (AID 1887;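 active = GFP signal above the screen-wide mean plus 3 SD, that is over about 124.5% of the solvent control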;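 note: AGP1-GFP fusion strain of S. cerevisiae within a five-strain barcoded multiplex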). The conditions noted are these: 3 h, at 10 µM, stronger effect = higher value.
Assay [6] in a line: inhibitors of CD8+ T cell-vesicle binding, pilot screen, LFA-1/ICAM-1 modulator project, MLPCN validation set, flow cytometry (AID 2523).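 For vesicle binding response: mean PE anti-B7-1 fluorescence of CD8+ cells relative to row control; 100% = QL9-loaded vesicles with DMSO vehicle in the same plate row.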 The conditions noted are these: 2C mouse CD8+ T cells, at 7 µM, stronger effect = lower value; double positive events: measured here: CD8+/vesicle+ event percentage.
Assay [7] addresses Integrin beta-1 (Homo sapiens) + Integrin alpha-4 (Homo sapiens) (UniProt P13612+P05556). The experiment in a line: inhibition of HUTS-21 binding to VLA-4, pilot screen, VLA-4 allosteric modulator project, U937 cells, HUTS-21 mAb, flow cytometry, validation set (AID 2674;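 active = inhibition above 50%, about 3 SD of the validation set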;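 note: antibody binding induced by the VLA-4 ligand LDV present at three times its Kd; 0% = LDV ligand with antibody and no compound and 100% = antibody without LDV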). Particulars: HUTS-21 LIBS mAb binding, at 6.7 µM, stronger effect = higher value, binding induced by LDV ligand.
Assay [8] in a line: superoxide lowering in aged yeast cells, pilot screen, validation compound set (AID 2706;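 active = superoxide response below 65% of plate, a cut near 3 SD across the whole screen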;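 note: yeast exposed to compound for one week at 30 degrees C before staining; 100% = mean of all compound wells on the same plate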). Particulars: S. cerevisiae aging, superoxide DHE fluorescence; at 10 µM; stronger effect = lower value.
In assay [9] the target is Beta-adrenergic receptor kinase 1 (Homo sapiens) (UniProt P25098). Description: GRK2 binders displacing RNA aptamer, biochemical, validation, human GRK2, bead flow cytometry (AID 488806;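 active = aptamer binding inhibition above 30%, about 3 SD of noise from non-fluorescent compounds; inactive = inhibition at or below 30%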). The conditions noted are these: bead-bound GRK2, FAM-aptamer displacement, at 10 µM, stronger effect = higher value.
The target in assay [10] is Beta-2 adrenergic receptor (Homo sapiens) (UniProt P07550). Description: beta2AR agonists driving receptor internalization, pilot screen, cell-based, FAP fluorogen, flow cytometry, validation set (AID 504459;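 active = percent response above 42, roughly 3 SD of non-fluorescent test compounds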;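 note: agonist-driven loss of surface beta2AR via internalization measured by FAP dye flow cytometry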). The conditions noted are these: Am2.2-beta2AR cells, FAP surface receptor flow cytometry; at 10 µM; stronger effect = higher value.
The target in assay [11] is AP-2 complex subunit beta (Homo sapiens) (UniProt P63010). Description: inhibitors of arrestin peptide binding to AP2, pilot screen, biochemical, validation set, GST-AP2 beads, flow cytometry (AID 504541;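 active = inhibition above 54%, about 3 SD of non-fluorescent compounds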;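 note: AP2 carries R879A mutation and is captured from E. coli lysate; bead-bound FITC arrestin peptide fluorescence measuring arrestin peptide binding to AP2; 0% = DMSO wells and 100% = excess unlabeled arrestin peptide control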). The conditions noted are these: FITC arrestin peptide, at 10 µM, stronger effect = higher value, AP2 beta2 appendage fragment, R879A mutant.
Assay [12] is described as follows: yeast V-ATPase proton transport modulators, S. cerevisiae, pHLuorin, HTS validation (AID 504600; in the data active = response above about 15%;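 note: plate controls were DMSO for no effect and reference compound for full effect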). The conditions noted are these: S. cerevisiae pHLuorin cytosolic pH, at 10 µM, stronger effect = higher value.
Assay [13] concerns anti-desmoglein-3 scFv antibody binding to human DSG3. Description: inhibitors of anti-DSG3 scFv binding to DSG3, pilot screen, biochemical, validation compound set, bead-based, flow cytometry (AID 588368;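 active = binding below the plate cutoff, the plate median minus 3 SD, with a reading above zero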;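 note: signal is the median channel fluorescence of bead-bound GFP antibody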). Particulars: Protein G beads, DSG3-Fc, scFv-GFP binding, at 10 µM, stronger effect = lower value.
Assay [14] is described as follows: inhibitors of fungal efflux pumps CDR1, CDR2, MDR1, pilot screen, validation compound set, multiplex, phenotypic (AID 588506;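 active = efflux inhibition above 0.42, the validation set average plus 4 SD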;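 note: Nile Red retained in cells so higher fluorescence means more efflux inhibition; 0 = negative control wells and 1 = enniatin B 25 µM full block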). Particulars: S. cerevisiae pump-expressing triplex, Nile Red efflux flow cytometry; at 10 µM; stronger effect = higher value; the pumps come from Candida albicans.
Assay [15] concerns the target ATP-binding cassette sub-family B member 6 (Homo sapiens) (UniProt Q9NP58). Description: ABCB6 transporter inhibitors, pilot screen, K562-ABCB6 cells, flow cytometry, validation set (AID 588550;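 active = inhibition above the screen-wide mean plus 3 SD, about 51%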;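 note: 0% = DMSO wells and 100% = benzethonium chloride 70 µM positive control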). The conditions noted are these: K562-ABCB6 porphyrin accumulation, 1 h, at 10 µM, stronger effect = higher value.
Assay [16] can be described thus: promoters of myeloid differentiation in arrested cells, primary screen, cell-based, GFP/MAC1 double positive, flow cytometry, validation set (AID 588685;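 active = differentiation response of at least 50%, scaled between solvent and reference control, from cells with both markers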;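 note: compound exposure lasts four days before antibody staining and flow analysis; 0% = DMSO wells and 100% = 5 µM fulvestrant positive control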). The conditions noted are these: ER-HoxA9 marrow cells, stronger effect = higher value, normalized: vehicle 0, fulvestrant 100.

Results filed as inconclusive are left out. Calls of active or inactive are those of the source.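 Rule for the calls, unless noted: active = response below a set limit, under 55% cells CD8-positive and vesicle-bound, and CD8 cells' 90th-percentile brightness under 279; inactive = the rest.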

Chain of Integrin beta-1 (Homo sapiens) + Integrin alpha-4 (Homo sapiens) (P05556 whole entry, looked up): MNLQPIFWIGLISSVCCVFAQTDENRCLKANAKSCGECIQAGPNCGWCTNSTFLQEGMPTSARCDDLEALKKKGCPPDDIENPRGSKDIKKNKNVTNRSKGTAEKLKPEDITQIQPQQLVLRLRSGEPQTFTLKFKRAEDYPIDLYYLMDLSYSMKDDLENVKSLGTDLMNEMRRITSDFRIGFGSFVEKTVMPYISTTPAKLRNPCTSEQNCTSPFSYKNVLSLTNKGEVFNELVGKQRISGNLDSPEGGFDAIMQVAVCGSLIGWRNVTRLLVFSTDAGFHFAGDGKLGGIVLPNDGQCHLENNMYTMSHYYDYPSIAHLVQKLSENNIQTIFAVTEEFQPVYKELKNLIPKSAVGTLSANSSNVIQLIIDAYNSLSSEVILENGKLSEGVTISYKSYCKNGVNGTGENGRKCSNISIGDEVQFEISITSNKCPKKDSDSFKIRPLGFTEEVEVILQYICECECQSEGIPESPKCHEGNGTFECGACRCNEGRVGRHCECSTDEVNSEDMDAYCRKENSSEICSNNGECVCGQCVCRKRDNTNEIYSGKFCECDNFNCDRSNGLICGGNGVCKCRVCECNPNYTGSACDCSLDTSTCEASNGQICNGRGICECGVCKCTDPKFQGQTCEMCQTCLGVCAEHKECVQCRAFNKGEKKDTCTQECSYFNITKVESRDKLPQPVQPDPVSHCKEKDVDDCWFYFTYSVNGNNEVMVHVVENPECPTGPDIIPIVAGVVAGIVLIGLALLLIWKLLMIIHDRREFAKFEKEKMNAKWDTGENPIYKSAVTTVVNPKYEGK
Chain of Integrin beta-1 (Homo sapiens) + Integrin alpha-4 (Homo sapiens) (P13612 whole entry, looked up): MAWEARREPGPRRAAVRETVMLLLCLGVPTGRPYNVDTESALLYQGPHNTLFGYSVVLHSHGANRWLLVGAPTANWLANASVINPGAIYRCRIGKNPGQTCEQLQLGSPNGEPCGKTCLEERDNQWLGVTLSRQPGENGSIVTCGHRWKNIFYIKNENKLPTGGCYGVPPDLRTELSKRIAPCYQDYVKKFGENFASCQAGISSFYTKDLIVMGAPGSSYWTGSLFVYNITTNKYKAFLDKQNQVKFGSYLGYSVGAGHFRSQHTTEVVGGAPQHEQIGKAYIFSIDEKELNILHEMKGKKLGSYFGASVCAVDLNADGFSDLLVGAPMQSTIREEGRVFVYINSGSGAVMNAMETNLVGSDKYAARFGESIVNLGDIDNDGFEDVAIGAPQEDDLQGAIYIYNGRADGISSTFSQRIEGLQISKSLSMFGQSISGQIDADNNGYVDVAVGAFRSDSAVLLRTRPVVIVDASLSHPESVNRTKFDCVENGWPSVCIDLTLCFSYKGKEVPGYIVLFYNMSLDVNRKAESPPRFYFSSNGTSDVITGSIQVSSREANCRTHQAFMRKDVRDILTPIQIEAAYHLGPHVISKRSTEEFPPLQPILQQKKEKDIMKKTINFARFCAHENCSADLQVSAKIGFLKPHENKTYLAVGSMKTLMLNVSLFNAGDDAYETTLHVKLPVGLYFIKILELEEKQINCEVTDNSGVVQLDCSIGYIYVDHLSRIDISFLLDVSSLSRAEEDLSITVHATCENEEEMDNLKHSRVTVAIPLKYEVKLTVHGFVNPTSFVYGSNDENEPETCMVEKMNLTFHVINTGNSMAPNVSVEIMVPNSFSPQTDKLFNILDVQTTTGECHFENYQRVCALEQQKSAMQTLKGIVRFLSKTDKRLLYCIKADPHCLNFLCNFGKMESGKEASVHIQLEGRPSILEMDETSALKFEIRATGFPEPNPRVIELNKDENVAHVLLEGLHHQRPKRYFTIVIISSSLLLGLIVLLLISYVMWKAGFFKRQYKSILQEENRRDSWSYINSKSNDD
Chain of Beta-2 adrenergic receptor (Homo sapiens) (P07550 whole entry, looked up): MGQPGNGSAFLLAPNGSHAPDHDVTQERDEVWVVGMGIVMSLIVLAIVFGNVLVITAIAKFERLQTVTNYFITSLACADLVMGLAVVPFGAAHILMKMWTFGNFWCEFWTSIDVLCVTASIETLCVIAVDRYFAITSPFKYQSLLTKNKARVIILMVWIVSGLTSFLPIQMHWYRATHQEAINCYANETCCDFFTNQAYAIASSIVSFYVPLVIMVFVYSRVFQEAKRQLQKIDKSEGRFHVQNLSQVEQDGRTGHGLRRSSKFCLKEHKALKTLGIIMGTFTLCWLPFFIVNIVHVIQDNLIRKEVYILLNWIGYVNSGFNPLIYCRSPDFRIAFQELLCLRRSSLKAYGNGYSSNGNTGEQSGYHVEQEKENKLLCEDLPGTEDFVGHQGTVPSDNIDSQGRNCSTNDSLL
Chain of Beta-adrenergic receptor kinase 1 (Homo sapiens) (P25098 whole entry, looked up): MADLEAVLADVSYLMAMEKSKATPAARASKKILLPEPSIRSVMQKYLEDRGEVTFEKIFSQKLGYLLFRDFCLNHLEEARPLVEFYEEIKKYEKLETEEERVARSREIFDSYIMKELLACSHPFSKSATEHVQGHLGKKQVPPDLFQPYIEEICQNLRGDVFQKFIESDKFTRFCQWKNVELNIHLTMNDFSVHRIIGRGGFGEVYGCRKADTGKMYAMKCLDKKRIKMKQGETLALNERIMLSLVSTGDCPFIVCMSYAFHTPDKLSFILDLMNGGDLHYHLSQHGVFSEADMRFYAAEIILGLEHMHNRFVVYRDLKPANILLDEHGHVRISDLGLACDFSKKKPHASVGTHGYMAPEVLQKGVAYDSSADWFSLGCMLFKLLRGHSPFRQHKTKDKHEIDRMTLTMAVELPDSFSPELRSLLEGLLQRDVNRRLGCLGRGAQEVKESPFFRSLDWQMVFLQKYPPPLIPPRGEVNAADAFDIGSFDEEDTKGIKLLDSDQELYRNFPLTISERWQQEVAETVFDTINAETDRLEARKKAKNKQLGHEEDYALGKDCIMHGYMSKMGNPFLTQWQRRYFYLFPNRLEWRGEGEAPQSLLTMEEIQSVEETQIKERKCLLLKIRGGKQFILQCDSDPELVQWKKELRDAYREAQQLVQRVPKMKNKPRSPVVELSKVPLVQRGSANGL
Chain of ATP-binding cassette sub-family B member 6 (Homo sapiens) (Q9NP58 whole entry, looked up): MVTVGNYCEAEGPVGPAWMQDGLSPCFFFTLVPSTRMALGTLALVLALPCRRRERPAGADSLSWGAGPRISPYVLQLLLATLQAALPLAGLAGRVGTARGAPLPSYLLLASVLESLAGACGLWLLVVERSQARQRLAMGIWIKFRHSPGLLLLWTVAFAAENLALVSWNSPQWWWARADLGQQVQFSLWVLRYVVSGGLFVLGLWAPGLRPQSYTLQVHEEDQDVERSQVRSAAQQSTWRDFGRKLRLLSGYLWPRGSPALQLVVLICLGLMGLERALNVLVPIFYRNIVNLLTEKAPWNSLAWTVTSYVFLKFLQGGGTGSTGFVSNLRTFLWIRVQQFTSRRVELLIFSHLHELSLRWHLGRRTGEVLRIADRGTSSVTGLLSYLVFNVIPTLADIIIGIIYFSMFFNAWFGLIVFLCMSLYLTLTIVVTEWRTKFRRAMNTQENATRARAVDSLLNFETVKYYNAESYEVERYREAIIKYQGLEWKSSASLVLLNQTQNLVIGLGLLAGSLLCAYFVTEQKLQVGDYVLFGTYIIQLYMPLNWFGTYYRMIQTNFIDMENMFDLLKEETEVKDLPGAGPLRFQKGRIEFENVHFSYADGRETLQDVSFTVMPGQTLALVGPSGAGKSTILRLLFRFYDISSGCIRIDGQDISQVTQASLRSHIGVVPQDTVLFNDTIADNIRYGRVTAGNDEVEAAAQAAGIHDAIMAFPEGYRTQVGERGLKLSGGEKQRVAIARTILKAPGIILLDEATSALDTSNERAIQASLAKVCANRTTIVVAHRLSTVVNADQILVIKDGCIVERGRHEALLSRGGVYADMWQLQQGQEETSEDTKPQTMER
Chain of AP-2 complex subunit beta (Homo sapiens) (P63010 whole entry, looked up, the tested form may be a part, one chain of several): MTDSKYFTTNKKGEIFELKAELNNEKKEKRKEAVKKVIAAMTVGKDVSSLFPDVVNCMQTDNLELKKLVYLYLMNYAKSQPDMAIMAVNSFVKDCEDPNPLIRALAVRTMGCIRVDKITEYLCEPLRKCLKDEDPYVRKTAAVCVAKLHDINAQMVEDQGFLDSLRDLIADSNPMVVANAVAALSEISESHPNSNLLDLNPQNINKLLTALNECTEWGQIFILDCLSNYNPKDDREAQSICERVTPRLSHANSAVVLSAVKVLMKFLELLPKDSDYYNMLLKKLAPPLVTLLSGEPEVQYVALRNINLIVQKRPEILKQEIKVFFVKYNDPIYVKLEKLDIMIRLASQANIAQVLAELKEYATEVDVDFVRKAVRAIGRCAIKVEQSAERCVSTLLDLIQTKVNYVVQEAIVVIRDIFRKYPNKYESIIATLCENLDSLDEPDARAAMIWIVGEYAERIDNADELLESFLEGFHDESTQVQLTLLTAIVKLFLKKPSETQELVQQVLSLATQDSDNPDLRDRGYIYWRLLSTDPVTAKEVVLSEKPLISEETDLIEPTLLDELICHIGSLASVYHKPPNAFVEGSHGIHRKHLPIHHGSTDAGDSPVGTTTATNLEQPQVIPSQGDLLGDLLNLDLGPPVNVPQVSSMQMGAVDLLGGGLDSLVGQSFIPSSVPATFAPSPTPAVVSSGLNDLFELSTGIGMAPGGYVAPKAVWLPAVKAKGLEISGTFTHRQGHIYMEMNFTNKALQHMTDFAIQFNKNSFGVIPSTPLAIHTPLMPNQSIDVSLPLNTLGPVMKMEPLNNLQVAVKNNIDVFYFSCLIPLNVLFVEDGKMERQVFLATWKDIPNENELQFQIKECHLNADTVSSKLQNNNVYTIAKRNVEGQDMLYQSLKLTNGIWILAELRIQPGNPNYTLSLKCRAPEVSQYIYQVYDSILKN

As usually defined, the inhibition is the change of the read-out against control, counted positive when it falls. In the case of `CN(C)CCCN1c2ccccc2Sc2ccccc21`, the percent of DMSO control GFP in assay [1] was 98.1% (inactive). Besides, the GFP response vs DMSO in [2] was 102% (inactive); in assay [4] it was 107% (inactive). Moreover, the percent response of DMSO control in [3] is 99.6% (inactive). Also, the GFP response, % of DMSO in assay [5] was 120% (inactive). The molecule further registered a double positive events in assay [6] of 61.4%. For the same molecule, the vesicle binding response in assay [6] is 202% (inactive). In addition, the inhibition in assay [7] was 44% (inactive); in [11] it was 7.22% (inactive); in assay [15], 8% (inactive). For the same molecule, the superoxide response (% of plate) in assay [8] is 96.9% (inactive). The aptamer binding inhibition in assay [9] was -3% (inactive). Further, the results for the response in assay [10] and in [12] were 0.87% (inactive) and -5.2% (inactive), respectively. In [13], the binding (% of control) was 102% (inactive). For the same molecule, the efflux inhibition (fraction of control) in [14] is -0.09 (inactive). Besides, in assay [16], the differentiation response is 23.6% (inactive).

On to `c1ccc(Cn2ncc3c(Nc4ccccc4)ncnc32)cc1`, for which, in assay [1], the percent of DMSO control GFP was 96.7% (inactive). Further, the GFP response vs DMSO in [2] was 106% (inactive); in assay [4], 117% (inactive). The percent response of DMSO control in assay [3] was 103% (inactive). The GFP response, % of DMSO in assay [5] was 107% (inactive). In [6], this molecule registered a double positive events of 63.6%. Moreover, the vesicle binding response in [6] is 244% (inactive). Moreover, the inhibition was 9.95% (inactive) in assay [7], 9.49% (inactive) in [11] and 2% (inactive) in assay [15]. In assay [8], the superoxide response (% of plate) is 121% (inactive). Moreover, the aptamer binding inhibition in assay [9] was -1% (inactive). In addition, the values for the response in [10] and in assay [12] were -42.2% (inactive) and 3.17% (inactive), respectively. Besides, the binding (% of control) in assay [13] was 101% (inactive). Moreover, the efflux inhibition (fraction of control) in assay [14] is 0.08 (inactive). In assay [16], the differentiation response is -8.93% (inactive).

As for `CC1(C)S[C@@H]2[C@H](NC(=O)Cc3ccccc3)C(=O)N2[C@H]1C(=O)O`, in assay [1], the percent of DMSO control GFP is 105% (inactive). The GFP response vs DMSO in [2] was 102% (inactive); in assay [4], 101% (inactive). For the same molecule, the percent response of DMSO control in assay [3] was 98.3% (inactive). Further, the GFP response, % of DMSO in [5] is 119% (inactive). Also, the double positive events in [6] came out at 66.2%. In addition, in [6], the vesicle binding response is 185% (inactive). For the same molecule, the inhibition in [7] is 15.1% (inactive); in [11], 1.23% (inactive); in assay [15] it was 10% (inactive). Also, in assay [8], the superoxide response (% of plate) was 92.1% (inactive). In assay [9], the aptamer binding inhibition was 3% (inactive). Moreover, the response was -19.9% (inactive) in [10] and -1.26% (inactive) in assay [12]. The binding (% of control) in assay [13] was 99.7% (inactive). Also, in assay [14], the efflux inhibition (fraction of control) was 0.08 (inactive). For the same molecule, in assay [16], the differentiation response was 2.89% (inactive).

Consider `COc1cc(/C=C/C(=O)O)cc(S(=O)(=O)NCCCO)c1OC`, for which, in [1], the percent of DMSO control GFP is 97.3% (inactive). Besides, the figures for the GFP response vs DMSO in assay [2] and in assay [4] were 98.5% (inactive) and 116% (inactive), respectively. The percent response of DMSO control in assay [3] was 91% (inactive). Moreover, in assay [5], the GFP response, % of DMSO is 105% (inactive). In assay [6], the double positive events amounted to 59.6%. In addition, in [6], the vesicle binding response is 157% (inactive). In addition, the inhibition was 6.4% (inactive) in [7], -5.7% (inactive) in assay [11] and 5% (inactive) in [15]. For the same molecule, the superoxide response (% of plate) in assay [8] was 95.1% (inactive). For the same molecule, the aptamer binding inhibition in [9] was 5% (inactive). Moreover, the response is 8.94% (inactive) in assay [10] and -0.12% (inactive) in [12]. Moreover, the binding (% of control) in assay [13] is 96.6% (inactive). In [14], the efflux inhibition (fraction of control) is -0.13 (inactive). Further, in [16], the differentiation response is -15.2% (inactive).

Consider `CN(C)C(=O)CCCCCCCCC(=O)N(C)C`, for which the percent of DMSO control GFP in assay [1] is 90.6% (inactive). For the same molecule, the GFP response vs DMSO is 146% (active) in [2] and 79.2% (inactive) in [4]. Besides, the percent response of DMSO control in [3] was 107% (inactive). For the same molecule, in assay [5], the GFP response, % of DMSO was 93.3% (inactive). In addition, the double positive events in assay [6] worked out at 64.1%. Besides, the vesicle binding response in assay [6] was 194% (inactive). Moreover, the inhibition in assay [7] is 7.43% (inactive); in assay [11] it was 12.9% (inactive); in assay [15], 6% (inactive). Further, the superoxide response (% of plate) in assay [8] was 81.8% (inactive). Further, the aptamer binding inhibition in assay [9] is 5% (inactive). In addition, the response is 3.92% (inactive) in [10] and -5.22% (inactive) in [12]. In addition, the binding (% of control) in [13] was 101% (inactive). Further, the efflux inhibition (fraction of control) in assay [14] was 0.16 (inactive). Also, in [16], the differentiation response was 1.64% (inactive).
